# Test results as given in PubChem BioAssay.
# Biological target: Alpha-bungarotoxin (Bungarus multicinctus) (UniProt P60615)
# Assay: compounds binding labelled alpha-BTX control protein – biochemical, small-molecule microarray, Alexa647 label, 635/667 nm fluorescence, artefact control for SMM control protein annotation, profiling panel (AID 1117)
# Conditions: alpha-BTX-A647 binding fluorescence, higher = more signal
# Sequence of Alpha-bungarotoxin (Bungarus multicinctus) (P60615 whole entry, looked up): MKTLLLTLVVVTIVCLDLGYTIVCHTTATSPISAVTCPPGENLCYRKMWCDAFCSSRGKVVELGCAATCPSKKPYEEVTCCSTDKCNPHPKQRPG
row,SMILES,composite z-score
1,COc1cc2c(cc1O)C=[N+](Cc1cccc(OC(F)(F)F)c1)CC2,0.0656
2,CCOC(=O)C=Cc1cc([N+](=O)[O-])ccc1O,-0.234
3,N#Cc1ccc(NN2C(C(O)c3c(F)cccc3Cl)C=CC3C(=O)N(c4ccccc4)C(=O)C32)cc1 (stereo unspecified),1.59
4,O=C1O[C@H](c2ccccc2)[C@H](c2ccccc2)N2[C@H]1[C@@H](C(=O)NC[C@H](O)c1ccccc1)[C@]1(C(=O)Nc3ccccc31)[C@H]2c1ccc(OCCO)cc1,1.33
5,O=C1c2ccccc2[C@](Cc2ccccc2I)(C(=O)NC2CC2)[C@H](c2ccc(CO)cc2)N1C1CCCCC1,1.38
6,CC(C)C[C@@H]1NC(=O)[C@@H]2C[C@H](C(=O)NCCCCCN)[C@H](c3cccc(OCCO)c3)N2C1=O,0.417
7,CCCCCN1CC=CC23O[C@@H]4/C=C\CCCOC(=O)C4[C@H]2C(=O)N(C(CO)C(C)C)[C@@H]3C1=O (stereo partly specified),-0.0063
8,O=C(NCc1ccc(F)cc1)[C@H]1C[C@H]2C(=O)N[C@@H](Cc3ccccc3)C(=O)N2[C@H]1c1ccc(O)cc1,-0.051
9,COCC(=C=CC[C@@H](O)c1ccccc1OCCO)C[C@@H](O)c1cc(Cl)cc(Cl)c1O,0.792
10,COCCOC(=O)N1C(=O)[C@@]2(c3cc(C#CC4=CCCCC4)ccc31)[C@H](C(N)=O)[C@H]1C(=O)O[C@H](c3ccccc3)[C@H](c3ccccc3)N1[C@@H]2c1ccc(OCCO)cc1,1.56
11,O=C1OCCC/C=C\[C@H]2OC34C=CCN(Cn5nnc6ccccc65)C(=O)[C@H]3N(CCO)C(=O)[C@@H]4C12 (stereo partly specified),-0.601
12,C=CCOC(=O)[C@H]1[C@@H]2C(=O)O[C@@H](c3ccccc3)[C@@H](c3ccccc3)N2[C@@H](c2ccc(OCCOC(=O)[C@@H]3C[C@@H]4C(=O)N5CCC[C@H]5C(=O)N4[C@@H]3c3cccc(OCCO)c3)cc2)[C@]12C(=O)Nc1ccccc12,1.34
13,CCCCCCC#C[Si](O[C@H](c1ccccc1)c1cn([C@H](CO)Cc2ccccc2)nn1)(C(C)C)C(C)C,-0.218
14,COc1ccc([Si](C)(C)[C@H]2[C@H](CC(=O)N3CCC[C@H]3CO)O[C@@]3(C(=O)N(Cc4cccc(N5C(=O)c6cccc7cccc5c67)c4)c4ccccc43)[C@@H]2C)cc1,1.56
15,CC(C)C[C@@H]1NC(=O)[C@H]2C[C@@H](C(=O)NCCCCCCN(C)C)[C@@H](c3ccc(O)cc3)N2C1=O,0.419
16,CN1C(=O)C2C=CC(C(O)C3CC=CCC3)N(NC(=O)OC(C)(C)C)C2C1=O (stereo unspecified),1.3
17,O=C1OCCC/C=C\[C@H]2OC34C=CCN(CCN5CCOCC5)C(=O)[C@H]3N(CCCO)C(=O)[C@@H]4C12 (stereo partly specified),1.19
18,Cc1ccc(S[C@]2(C(=O)NCC(F)(F)F)CC(=O)N(C(C)C)[C@@H]2c2ccc(CO)cc2I)cc1,-0.472

row,SMILES,composite z-score
1,CCCCCN1CC=CC23O[C@@H]4/C=C\CCCOC(=O)C4[C@H]2C(=O)N(CCCO)[C@@H]3C1=O (stereo partly specified),-0.0566
2,CN(C)C(=O)[C@]1(Cc2ccccc2N=[N+]=[N-])N=C(c2ccc(OCCCO)cc2)O[C@@H]1c1ccccc1,1.3
3,COCCOC(=O)N1C(=O)[C@@]2(c3cc(C#CC4=CCCCC4)ccc31)[C@H](C(=O)Nc1nc3ccccc3s1)[C@H]1C(=O)O[C@H](c3ccccc3)[C@H](c3ccccc3)N1[C@@H]2c1ccccc1OCCO,0.858
4,CN1C(=O)C2C=CC(C(O)c3cccs3)N(Nc3ccccc3)C2C1=O (stereo unspecified),0.336
5,CCc1oc(CC[C@@H](CO)NC(=O)NCCn2cc(C3(O)CCCCC3)nn2)c(C(=O)OC)c1C(=O)OC,0.336
6,C=C[C@H](COC(C)=O)N(C(=O)OC(C)(C)C)S(=O)(=O)c1ccc(Br)cc1,0.397
7,C[N+](C)(C)CCCCNC(=O)[C@H]1C[C@H]2C(=O)N[C@@H](Cc3ccccc3)C(=O)N2[C@H]1c1ccc(O)cc1,1.56
8,CCOC(=O)[C@H]1C/C=C/C[C@H](C(=O)OCC)C(=O)O[C@H]2[C@@H](OC)O[C@H](CO)[C@@H](OC(=O)Nc3cccc(F)c3)[C@@H]2OC1=O,0.729
9,NCCCCCNC(=O)[C@@H]1C[C@@H]2C(=O)N[C@@H](Cc3ccccc3)C(=O)N2[C@@H]1c1cccc(OCCO)c1,1.69
10,C=CCOC(=O)[C@H]1[C@@H]2C(=O)O[C@@H](c3ccccc3)[C@@H](c3ccccc3)N2[C@@H](c2ccc(OCCOC(=O)[C@@H]3C[C@@H]4C(=O)N[C@@H](CCCCN(C)C)C(=O)N4[C@@H]3c3ccc(O)cc3)cc2)[C@]12C(=O)Nc1ccc(I)cc12,1.32
11,CC(C)C[C@H]1NC(=O)[C@@]23C(=O)N[C@@H](Cc4ccccc4)C2[C@H](C)[C@@]2(C)O[C@H]2C3/C=C/C/C=C\CNC(=O)[C@H](Cc2ccccc2)NC1=O (stereo partly specified),-0.0973
12,CCOC(=O)[C@H]1CC=C2CC1C(=O)N1CCC[C@@H]1[C@@H]2O[Si](C)(C)C(C)(C)C (stereo partly specified),-1.15
13,COc1ccc([Si](C)(C)[C@H]2[C@H](CC(=O)N3Cc4ccccc4C[C@H]3CO)O[C@@]3(C(=O)N(Cc4ccc(N5CCC5=O)cc4)c4ccccc43)[C@@H]2C)cc1,0.548
14,O=C1C2C=CC(C(O)C(c3ccccc3)c3ccccc3)N(n3cnnc3)C2C(=O)N1Cc1ccccc1 (stereo unspecified),0.652
15,O=C(O)[C@@]1(CCS(=O)(=O)c2ccccc2)COC(c2ccc(OCCCO)cc2)=N1,0.451
16,C[C@]1(C(=O)NC2CC2)c2ccccc2C(=O)N(Cc2cc(C(F)(F)F)cc(C(F)(F)F)c2)[C@H]1c1ccc(CO)cc1,1.48
17,CCCC[C@@H]1C[C@H]1[C@@H](NC(=O)c1ccco1)c1ccc(C(=O)OC)cc1,-0.335
18,O=C1O[C@H](c2ccccc2)[C@H](c2ccccc2)N2[C@H]1[C@@H](C(=O)Nc1nc3ccccc3s1)[C@]1(C(=O)Nc3ccc(C#CCCO)cc31)[C@H]2c1ccc(OCCO)cc1,0.753
